# Assay outcomes: PubChem, National Center for Advancing Translational Sciences (NCATS)
# The entries come from a sample that favours hits as a whole.
# KDM5B inh – blocks human KDM5B histone demethylase activity. Q9UGL1. KDM5B demethylase, FDH-coupled NADH fluorescence (FDH is formaldehyde dehydrogenase). Potency, µM (top dose mostly 57.7 µM), actives largely listed as inhibitors. 220,000 compounds, 2.6% hits; active = well fitted inhibition curve with a large enough effect; note: 0% is about no effect; nearly all actives have a fitted effect of over 70% in size
#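 Here, H3K4me3 peptide (12.5 µM in substrate mix) is demethylated by KDM5BΔAP, 200 nM final, after 10 min compound exposure. Formaldehyde product is coupled through FDH (0.25 U/mL in mix) to NADH fluorescence; 30-min ΔRFU feeds dose-response curves.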
# * = called active by the depositor; i = inactive. Potency is the fitted concentration of half-maximal effect.
SMILES,KDM5B inh
O=C(O)c1cccc(-c2cnccn2)c1,i
Nc1nc(-c2cc3c4c(c2)CC(=O)N4CCC3)cs1,i
Fc1ccccc1CNc1cc(Cl)nc2ccnn12,i
O=C(N/N=C/c1cccc(Cl)c1Cl)C1CC1,i
CCCC(=O)NNC(=S)NC(C)c1ccccc1 (stereo not given),i
O=C(c1ccccc1)N1CCN2C(=O)N(Cc3ccccn3)C[C@H]2C1,i
COCCCN1C(=O)c2ccc(C(=O)NCCc3ccccc3)cc2C1=O,i
CCCn1c(=O)[nH]c(=O)c2c1nc(-c1ccc(OCC#N)c(OC)c1)n2CCN1CCOCC1,i
Cc1ccc(C(=O)N2CCC(Oc3ccc(C(=O)N(C)C)cn3)CC2)s1,i
Cc1cccc(-c2noc(CCCC(=O)N3CCC4(CC(=O)NC4=O)C3)n2)c1 (stereo not given),i
COc1ccc(CN2CCC[C@H]2c2nc(-c3ccc(-n4ccnc4)nc3)no2)c(OC)c1OC,i
CC(Nc1ccc(C(F)(F)F)cc1[N+](=O)[O-])c1ccccn1 (stereo not given),i
COc1cccc(C(=O)NCc2nnc3ccc(-c4ccc(C)cc4)nn23)c1OC,14µM*
Cc1ccc(NC(=O)CSc2nc(-c3ccccc3Cl)nc3cc(=O)[nH]n23)c(C)c1,i
O=C(Nc1cccc(C(F)(F)F)c1)c1nc2c(o1)CCN(Cc1ccccc1)CC2,22µM*
CC(=O)Nc1ccc(CN2CC[C@H](c3nnc(C(C)(C)C)o3)C2)cc1,i
CN(C)C[C@@H]1CN(c2ccncn2)C[C@H]1NC(=O)Cc1cccs1,i
CCc1nc(-c2c3n(c(=O)n(Cc4ccccc4F)c2=O)CCCC3)no1,i
O=C1c2cc(N3CCOCC3)nc(-c3ccc(CO)cc3)c2CN1Cc1ccccc1,i
O=C1CC(c2ccccc2)N(Cc2ccncc2)CCCN(C(=O)Nc2ccccc2F)CCN1 (stereo not given),i
O=C(NC1CCCN(c2cc(-c3ccccc3)[nH]n2)C1)c1ccc(C(F)(F)F)cc1 (stereo not given),i
COCCN1C(=O)c2cccn2CC1CNC(=O)c1[nH]nc2c1COc1ccccc1-2 (stereo not given),28µM*
CN(C)c1ccc(C(=O)N[C@H]2C[C@@H](c3nc(-c4ccc5ccccc5c4)no3)N(C)C2)cc1,35µM*
O=C(O)C1=NOC2CN(C(=O)c3ccc(C(F)(F)F)cc3)CC12 (stereo not given),i
CCn1cc(S(=O)(=O)NCC2Cn3cccc3C(=O)N2CCOC)cn1 (stereo not given),i
SMILES,KDM5B inh
Cc1noc(C)c1COc1cccc(C(=O)N[C@@H](Cc2ccccc2)c2nc3ccccc3[nH]2)c1,i
CNC(=O)c1ccc(CN(C)C(=O)CCc2ncc(-c3ccc(C)cc3)o2)cc1,i
O=C(Nc1ccc2oc(-c3cccnc3)nc2c1)c1cccc([N+](=O)[O-])c1,i
CC(C)c1ccc(-c2nc(C3CC(=O)N(c4ccc(F)cc4)C3)no2)cc1 (stereo not given),i
COc1ccc(NC(=O)C2(C)CN(C)Cc3ccc(NCc4ccccc4)nc32)cn1 (stereo not given),32µM*
COc1ccc2c(c1)cc(C(=O)Nc1ccc(F)cc1F)n2C,i
COc1ccc(-c2nnc3ccc(NCCc4ccccn4)nn23)nc1,40µM*
COCc1nnc(NC(=O)CN2CCN(c3nccnc3C#N)CC2)s1,i
O=S(=O)(Nc1nc2ccccc2nc1Nc1ccc(F)cc1)c1ccc(F)cc1,i
Cc1ccc(N2CCN(C(=O)c3noc4c3CCc3sccc3-4)CC2)c(C)c1,i
O=[N+]([O-])c1ccccc1S(=O)(=O)NCc1cccs1,i
Cc1ccc(C(=O)NC2CC(c3nnc(CN(C)C)n3C)C2)s1 (stereo not given),i
O=C1Cc2c(-c3ccc(N4CCOCC4)cc3)n[nH]c2CN1CCc1ccncc1,22µM*
CCCN(C)c1nccnc1OC1CCN(C(=O)c2ccncc2)C1 (stereo not given),i
CCN(CCOc1ccc(F)cc1)C(=O)c1cnc(NC(C)C)nc1,28µM*
CCCn1nc(C(=O)N2CCCC2c2cccs2)c2ccccc2c1=O (stereo not given),i
O=C(NCc1ccccn1)c1ccc(F)cc1,i
COCCn1cnc2c1c(=O)n(Cc1ccc(C(=O)OC)cc1)c(=O)n2Cc1ccccc1,i
CCOc1ccc(-c2cc3c(=O)n(CCNC(=O)c4ccccc4)ccn3n2)cc1,i
CCCn1nccc1C(=O)NCc1cccnc1-n1cnc2ccccc21,i
Cc1cc(C)c(C#N)c(N2CCC3(CCC(=O)N(CC(C)O)C3)CC2)n1 (stereo not given),28µM*
N#Cc1ccccc1NC(=O)CCN(Cc1ccco1)C1CC1,i
CC(C)CN1C(=O)c2ccccc2C(C(=O)Nc2ccccn2)C12CCCC2 (stereo not given),i
CCCC(NC(=O)Cc1n[nH]c(=O)c2ccccc12)c1ccccc1 (stereo not given),i
CCCn1nccc1C(=O)NCc1cccnc1Oc1ccc(C)nc1,32µM*
